Reference: ChEMBL document CHEMBL4513216, “Probing the Open Global Health Chemical Diversity Library for Multistage-Active Starting Points for Next-Generation Antimalarials” (ACS Infect Dis, 2020)
The whole screen tested about 69,000 compounds, of which about 8,600 (12%) showed an effect of 50% or more. For the sample, strong results were picked, then their nearest neighbours and some compounds at random.

Test system: Plasmodium berghei
Assay: Screen against P. berghei liver stage (PbLuc), transformed with Luciferase, at 10uM
Type: functional, HepG2
Conditions: tested at 10 uM

SMILES | INHIBITION
O=C(O)c1nnn(-c2ccccc2)c1-c1ccncc1 | 54%
Cc1noc(C)c1CN(Cc1ccccc1)C(C)C | 60.2%
Cc1ccc(-c2cc(CN3CCc4cncnc4C3)on2)cc1 | -8.91%
CNCc1cc(F)ccc1Oc1ccc(Cl)cc1 | 35.2%
CN(Cc1cccnc1)C1CC2(CCN(c3ncccn3)CC2)C1 | -20.8%
CC(NCc1cc(O)c2cccc(F)c2n1)c1ccccc1O (configuration not stated) | 25%
Cc1csc(C2CCCCN2C(=O)c2cc(C3CC3)[nH]n2)n1 (configuration not stated) | 13.6%
Cc1nc(CN(C)C2CCN(CC3CCCC3)C2)no1 (configuration not stated) | -22.9%
Cc1cccc(CN2C[C@@H]3COC[C@]3(CNC(=O)c3cccn3C)C2)n1 | -17.1%
COCCCn1ccc(NS(=O)(=O)c2cc(F)c(C)cc2F)n1 | 23.1%
CN(C)c1ccc(C(=O)N2CCN(Cc3cscn3)CC2)cn1 | -0.219%
O=C(N[C@@H]1CC[C@@H](N2CCCC2)[C@@H]1O)c1cc2cccc(F)c2[nH]1 | -0.232%
CC(C)Oc1ccc(CC2=N[C@](C)(CO)CO2)cc1 | 16%
O=C(CN1CCCS1(=O)=O)Nc1ccc(OC2CCCC2)cc1 | -5.94%
CC(=O)N1CCc2ccc(NC(=O)c3cn(C)nn3)cc2C1 | 24.2%
Cc1cc(NC(=O)Cc2ccc3c(c2)OCO3)n(C)n1 | 13.2%
O=C(COc1ccccc1)N(Cc1ccncc1)C1CC1 | 61.9%
CN(CC(F)(F)F)C(=O)CNC(=O)N1CCCC(N(C)C)C1 (configuration not stated) | 53.3%
COCc1ccccc1CNC(=O)CN1CCC2(CCOC2)C1 (configuration not stated) | 68.4%
CCCC1c2ccccc2CCN1CCS(C)(=O)=O (configuration not stated) | 22.8%
Cc1cccn2cc(CN3CCC(N4CCN(C)C4=O)CC3)nc12 | -1.85%
O=C(NCCCC(=O)N1Cc2ccccc2C1)NCc1nccs1 | 39.7%

SMILES | INHIBITION
Cc1ccc(-n2cccn2)cc1S(=O)(=O)N1C[C@H]2CC[C@@H](C1)N(C)C2 | 48.1%
NC(=O)N1CCCC(C(=O)N2CCN(c3nsc4ccccc34)CC2)C1 (configuration not stated) | 35.8%
CCCc1nnc(N[C@H](C)c2ccc(OC)cc2)o1 | 52.8%
COc1c(CNC2CCCOc3ccccc32)c(C(C)C)nn1C (configuration not stated) | 15.3%
O=C(c1cc2c([nH]c1=O)CCC2)N1CCCCC1c1cccc(F)c1 (configuration not stated) | 54.7%
Cc1c(C2CCOC(C)(C)C2)nc(N)c(C#N)c1-c1ccc(O)cc1 (configuration not stated) | 30.1%
CCn1nc(C)c(C(=O)N2CCC(Nc3ccc(C)nn3)CC2)c1C | 17.5%
CCOCC(=O)N1CCCC2(CCN(c3ccccc3)C2=O)C1 (configuration not stated) | 33.4%
COc1cc(N2C[C@@H]3COC[C@]3(COCc3ccncc3)C2)ncn1 | 34.6%
Cc1nc(C2CCCN2C(=O)c2csc3c2CCCC3)no1 (configuration not stated) | 15.3%
CCC[C@H]1CN(Cc2cc(C#N)n(C)c2C)C[C@@H]1N(C)C | 73.6%
O=S(=O)(NCC(O)c1ccoc1)c1ccc(Cl)s1 (configuration not stated) | 46.1%
COc1cccc(CC2(CO)CCCN(c3nccs3)C2)c1 (configuration not stated) | 3.46%
CC1(C)C[C@H](CCNC(=O)c2ccncc2)c2ccccc2O1 | 27.8%
CNS(=O)(=O)Cc1ccc(CNc2cncc(-n3cccn3)n2)cc1 | 44.2%
N#Cc1c(Cl)nsc1NCC1(c2ccccc2)CCC1 | 84%
CCc1ncc(CN[C@@H]2CCCN(C(C)=O)[C@H]2c2ccc(C)s2)cn1 | 23.2%
Cc1cc(N2CCOCC2)nc(N(C)CCO)c1C#N | 12.3%
CCC1CN(C)c2ccccc2CN1C(=O)Nc1ccc(C)cc1 (configuration not stated) | 14%
c1cnn(CC2CN(Cc3csc(C4CCCCC4)n3)CCO2)c1 (configuration not stated) | 64.8%
COc1ccc2nc(CNC(=O)C3CC4(CCNCC4)CN3C)[nH]c2c1 (configuration not stated) | 18.6%
CCOC(=O)NCCC(=O)NCc1ccc(Oc2ccc(F)cc2)nc1 | 61.5%

SMILES | INHIBITION
CCC(CN1CCCC1)NC(=O)Cc1c(C)[nH]c2cc(C)cc(C)c12 (configuration not stated) | 6.32%
O=S(=O)(c1cccnc1)N1CCN(CC(O)c2ccccc2)CC1 (configuration not stated) | 83.4%
CC[C@@H]1N(Cc2ccncc2)CCC[C@]12CCC(=O)N2CCOC | 25.3%
CCn1ncc2c1C(COCC1CC1)CN(S(=O)(=O)N(C)C)C2 (configuration not stated) | 35.1%
COc1ccc(C)cc1CN1CCN(Cc2nccn2C)CC1 | -190%
OCCn1nccc1C1CCN(CCOc2ccccc2F)CC1 | 27.8%
Cc1cc(-c2cnc(N3CCN(C)CC3)nc2-c2ccc(C)s2)on1 | 69.4%
O=S(=O)(NC1CCC12CCN(CC1CCOCC1)CC2)c1ccccc1 (configuration not stated) | 36.4%
COCCNC(=O)c1cc(-n2cccc2)ccc1Cl | 22.2%
CN1CCOC2(CCCN(C(=O)C3CCCCC3)C2)C1 (configuration not stated) | 9.97%
CC(C)N1CCCCC1c1cc(CO)[nH]n1 (configuration not stated) | -8.24%
CCN(Cc1cc(F)ccc1Cl)C1CCS(=O)(=O)C1 (configuration not stated) | 12.1%
COc1cccc(CN2CCC(O)(c3ccc(C)cn3)CC2)c1OC | -57.5%
NC(=O)c1cccc(CCNCc2cccs2)c1 | 27.7%
Cc1nc(CN2C(=O)CC[C@@H]3[C@H]2CCN3C(=O)NC2CC2)cs1 | 38.7%
NCC(=O)N1CCCC(c2cncc(Nc3ncccn3)n2)C1 (configuration not stated) | 51.7%
CC(=O)N1CCN(C(=O)c2ccc(-c3cccc(C)c3)[nH]c2=O)CC1 | 35.7%
CN(C)C1CCC2(CCN(Cc3nccn3C)CC2)c2ccccc21 (configuration not stated) | 66.3%
Cn1c(CN2CCCc3cc(F)cc(F)c32)cc(=O)n(C)c1=O | 12.8%
Cn1c(C(=O)Nc2nc[nH]n2)cc2ccccc21 | 41.9%
CC(C)c1nn(C)c(N(C)C)c1CNCc1cccc(CN(C)C)c1 | 21.8%
CNc1cc(N2CCCC2CNCc2cnc(C)s2)ncn1 (configuration not stated) | 7.61%

SMILES | INHIBITION
Cc1csc(C(=O)N2CCC3(CC(N(C)c4ccncn4)C3)C2)c1 (configuration not stated) | -10.8%
CSc1ccccc1CN1C[C@H]2CC[C@@H](C1)N(CC1CC1)C2=O | 28.3%
CN(C)c1ncc2c(O)nc(C3CCCNC3)cc2n1 (configuration not stated) | 24.8%
CCOCCCNC(=O)C1(C)CCC(=O)N1c1cc(OC)ccc1OC (configuration not stated) | 28.3%
CN(C)c1ccc(CNC(=O)Nc2ccc(S(C)(=O)=O)nc2)cc1 | -24.75%
Cc1cc(C)c(-n2cccn2)c(CN2CCOCC(CN(C)C)C2)c1 (configuration not stated) | 36.5%
CCOc1ccc(C(=O)N(C)C)cc1NC(=O)c1ccsc1 | -20.7%
CC(=O)c1cccc(OCCCC(=O)N(C)CCc2ccncc2)c1 | -8.19%
Cc1noc(C)c1CN1CCOC2(CCCN(c3ncccn3)C2)C1 (configuration not stated) | -21.1%
Cc1cncc(C(=O)N2CCCC(O)(CN3CCCC3)C2)c1 (configuration not stated) | 4.13%
O=C(NCCc1ccncc1)c1cccc(S(=O)(=O)NC2CC2)c1 | -78.5%
CCc1ccc(C(=O)N2CC[C@H](Oc3cccnc3C)[C@@H](O)CC2)cc1 | 78.2%
CCc1ncncc1C(=O)N1CCCN(Cc2ccc(C#N)cc2)CC1 | 19.6%
N#Cc1c(N)nc2c(c1-c1c[nH]nc1C1CCCCC1)CC(N)CC2 (configuration not stated) | -2.43%
CCN(C)c1ccc(C(=O)NCCCc2ccccn2)cn1 | -17.9%
CC(C)Nc1ncnc2c1CCN(C(=O)NCc1cccc(F)c1)CC2 | 51.2%
O=C(NCCNS(=O)(=O)c1ccc(C(F)(F)F)cc1)c1ccoc1 | 0.266%
COc1cc(CN(C)C(=O)NCCNC(=O)C2CC2)ccc1SC | 52.9%
CCC1(C)Cc2ccccc2-c2nc(NCCCO)nc(O)c21 (configuration not stated) | 28.4%
Cn1cc(N2CCCC(SCc3ccco3)C2=O)cn1 (configuration not stated) | 9.79%
CCOC(=O)N1CCN(C(=O)c2sc(-c3ccccc3)nc2C)CC1 | 74.7%
CCOCc1ccc(NC(=O)N2CCOC3(CCC3)C2)cc1 | -1.32%

SMILES | INHIBITION
O=C1NCC(c2ccc(F)cc2)Cc2[nH]c(CCN3CCCC3)nc21 (configuration not stated) | 43.9%
Cc1cc(C(F)(F)F)nc(CNC(=O)CCC2CCCCN2C)n1 (configuration not stated) | 38.7%
COCC(=O)NCc1ccc(-c2ccccc2C(=O)O)cn1 | -26.7%
CCc1csc(CNc2nc3c(s2)c(C)nn3C)n1 | 65.7%
CCCN1CCCn2c(nc(CNC(=O)c3cnoc3C)cc2=O)C1 | 9.63%
Cc1ccc(-c2nnc(C3CCCN3S(=O)(=O)c3cnn(C)c3C)o2)s1 (configuration not stated) | 19.02%
CC(C)(C)Nc1nc(-c2cccnc2)c(-c2ccnc(NCCO)n2)s1 | 59%
Cc1nc(C)n(CC2CCCN(CC(=O)N3CCCC3)C2)n1 (configuration not stated) | 7.67%
CCc1nnc(C2Cc3ccccc3CN2Cc2nc(C)no2)o1 (configuration not stated) | 9.64%
CN(Cc1ccc(C2CC(=O)Nc3n[nH]cc32)o1)S(C)(=O)=O (configuration not stated) | -38.1%
Cc1cccc(C(=O)N2C[C@@H]3C(CC(=O)NC(C)C)[C@@H]3C2)n1 (some centres not stated) | -50.4%
Cc1cccc(CN2CCC3(CCN(c4ncccn4)CC3)C2=O)c1 | 42%
O=C1N(c2cccnc2)CCC12CCCN(Cc1cccnc1)C2 (configuration not stated) | -52.3%
Cc1cccc(C2(O)CCN(C(=O)c3ccc(N(C)C)cc3)CC2)c1C | 33.1%
O=C1CC(NCc2cnc(N3CCCC3)nc2)CN1c1ccccc1 (configuration not stated) | 43.9%
O=C(Cn1cccc(S(=O)(=O)N2CCCC2)c1=O)c1ccccc1Cl | 16.6%
O=C(C1CCCC1)N1CCO[C@H]2[C@H](OCC3CCOCC3)CC[C@@H]21 | -26.5%
COc1ccc(CN(C(=O)C2CCCO2)c2ccncc2)cc1 (configuration not stated) | 27.5%
Cc1nc(C)c(CCNc2ccc(S(N)(=O)=O)cc2C#N)s1 | 49.9%
